Hits are enriched below; roughly 18% of the tested compounds scored in any of these assays.
IL1B secr inh: blocks inflammasome-driven IL-1 beta release; THP-1 LPS/ATP IL-1B secretion, AlphaLISA, 16 h; stronger effect = lower value; AID 743279; 360,000 compounds, 4.7% hits; activity change, % at 57.5 µM; in the data active means activity change below about -50%; inconclusive means mostly about -30% to -49%
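THP-1 cells pretreated 1 hr with compounds (up to 57.5 uM final), then stimulated with LPS (250 ng/mL final) plus ATP (1.25 mM final); secreted IL-1B measured by AlphaLISA after 16 hr, decreased signal indicating inhibition.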
TDP1 cell CPT: growth inhibition of DT40 Tdp1-/-;hTDP1 cells with camptothecin (screen for TDP1 inhibitors); chicken DT40 Tdp1-/-;hTDP1 cells + 20 nM CPT, ATP luminescence, 48 h; Potency, µM (top dose mostly 46.2 µM), without a hit: at the top dose activity change, negative = growth inhibition, hits mostly inhibitors; 420,000 compounds, 12% hits; AID 686979; further: potency means the concentration at half of the fitted maximal effect; nearly all actives have a fitted effect of over 55% in size
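Cell growth measured by CellTiter-Glo luminescence after a minimum 48 h, 37 C compound exposure with 20 nM CPT in Tdp1-knockout DT40 cells stably expressing hTDP1, seeded 400/well; qHTS titration format.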
LDHA inh: inhibitors of human lactate dehydrogenase A | P00338 | purified LDHA, NADH/diaphorase-resazurin fluorescence; stronger effect = lower value | activity change, % (values are at about 110 or 230 µM) | 480,000 compounds, 0.15% hits; in the data active means activity change below about -30%; inconclusive means mostly about -25% to -30%;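 further: plate controls were DMSO wells for no effect and wells without enzyme for full effect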
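Resorufin fluorescence (ex540/em590), read at 0 and 20 min after diaphorase/resazurin addition, reports the NADH left after a 5 min room-temperature reaction of 2 nM human LDH5 with 0.06 mM NADH and 0.2 mM pyruvate.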
RORgamma inh: ROR gamma (mouse) transcription inhibition; Drosophila S2 Gal4-RORgamma UAS-luciferase reporter, 20 h; Potency, µM (titrated, usually from 53.6 µM), inactives show at the highest dose activity change, negative = inhibition, hits mostly inhibitors; 310,000 compounds, 5.4% hits; AID 2551; further: potency means the concentration at half of the fitted maximal effect; nearly all actives have a fitted effect of over 60% in size
Target sequence (P51450 whole entry, looked up, the tested form may be a part): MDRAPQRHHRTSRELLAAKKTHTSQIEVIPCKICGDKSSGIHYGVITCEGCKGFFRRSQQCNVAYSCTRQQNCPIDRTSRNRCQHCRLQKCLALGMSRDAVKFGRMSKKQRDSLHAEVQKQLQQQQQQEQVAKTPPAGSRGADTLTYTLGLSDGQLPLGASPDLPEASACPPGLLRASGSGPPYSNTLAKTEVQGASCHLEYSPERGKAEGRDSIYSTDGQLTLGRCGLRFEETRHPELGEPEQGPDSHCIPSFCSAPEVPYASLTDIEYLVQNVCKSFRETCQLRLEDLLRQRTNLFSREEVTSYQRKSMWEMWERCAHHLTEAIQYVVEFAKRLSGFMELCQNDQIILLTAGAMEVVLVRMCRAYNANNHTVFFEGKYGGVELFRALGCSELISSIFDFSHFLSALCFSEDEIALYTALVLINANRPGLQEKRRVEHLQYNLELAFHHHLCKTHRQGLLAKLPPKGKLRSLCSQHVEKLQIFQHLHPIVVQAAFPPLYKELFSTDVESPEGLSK
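Read-out: Photinus luciferase luminescence; inhibitors lower reporter signal. Insect Schneider cells with Gal4-ROR gamma fusion under metallothionein promoter, UAS reporter; 700 uM final copper sulfate induction, 20 hr, ambient temperature.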
TDP1 cell noCPT: qHTS for Inhibitors of human tyrosyl-DNA phosphodiesterase 1 (TDP1): qHTS in cells in absence of CPT. Potency, µM (series often up to 46.2 µM), without a hit: top-dose activity change, negative = growth inhibition, hits mostly inhibitors. DT40 Tdp1-/- hTDP1 cells, no CPT, ATP luminescence, 48 h. 420,000 compounds, 15% hits; further: potency means the concentration at half of the fitted maximal effect; nearly all actives have a fitted effect of over 55% in size
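Chicken DT40 Tdp1-/- cells stably complemented with human TDP1 were seeded at 400 cells/well with DMSO in place of 20 nM camptothecin. After compound pinning, cells grew at least 48 hr at 37 °C; viability read by CellTiter-Glo luminescence.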
VP16 counter: Gal4-VP16 reporter inhibition counter-screen | Drosophila S2 Gal4-VP16 UAS-luciferase, luminescence, 20 h | Potency, µM (highest dose often 53.6 µM), without a hit: at the top dose activity, negative = inhibition, hits mostly inhibitors | 310,000 compounds, 3.5% hits | AID 2546;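 further: Gal4-VP16 expression switched on by copper sulfate through the metallothionein promoter; potency means the concentration at half of the fitted maximal effect; nearly all actives have a fitted effect of over 50% in size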
The depositor's hits bear a star; ? = inconclusive; · = not tested or not shown; [ ] = remark or other dose. Unless noted, the call rests on the fitted dose curve; in most records, active means well fitted curve in the direction sought with a large enough effect; inconclusive means small, poorly fitted or top-dose-only effect, or another doubt; inactive means no such curve, though single readings can be large; an effect the other way counts as inactive or inconclusive. Unless noted, on the % scale 0 is the no-effect control and ±100 the full control effect.

SMILES | IL1B secr inh | TDP1 cell CPT | LDHA inh | RORgamma inh | TDP1 cell noCPT | VP16 counter
COc1cccc(-n2ccnc2SCC(=O)N2CCCc3ccccc32)c1 | ? | ? | -1 | -13% | ? | 2%
CCc1cc(C(=O)Nc2cc(S(=O)(=O)N(CC)CC)ccc2N2CCN(C)CC2)sc1C | -2 | -2% | 3 | · | -22% | ·
COc1cc(OC)cc(C(=O)OCC(=O)Nc2nnc(-c3ccccc3)o2)c1 | -3 | ? | 1 | · | ? | ·
Cc1cc(OCC(=O)Nc2ccc3[nH]ncc3c2)ccc1Cl | · | · | 6 | · | · | ·
Cc1cc(N2CCN(c3ccc(F)cc3)CC2)nc(-c2ccccc2)n1 | -20 | 9.2µM* | 2 | 11% | 8.2µM* | -4%
CC(C)(C)N=C1NN=C(c2cc3ccccc3o2)CS1 | -20 | ? | -1 | 6.3µM* | 23µM* | ?
OCCC1CN(Cc2nc(-c3ccccc3)cs2)CCN1CCc1ccccc1 (stereo unspecified) | -5 | ? | -5 | 4% | 21µM* | 4%
O=C(NCc1cccc(C(F)(F)F)c1)c1ccc2sc(C3=C[C@@H](O)[C@@H](O)[C@@H](CO)O3)nc2c1 | 13 | 12µM* | -5 | · | 12µM* | ·
Clc1cccc(CNCCN2CCCC2)c1Cl | · | · | 8 | · | · | ·
O=C(COc1ccc(-c2ccccc2)cc1)NCCc1c[nH]c2ccccc12 | · | · | 1 | · | · | ·
COc1ccc(C(=O)c2[nH]c(N)c(C(=O)NCCc3c[nH]c4ccccc34)c2-c2ccc(OC)c(OC)c2)cc1 | ? | 16µM* | 1 | · | 8.2µM* | ·
Cc1nc(C)c(-c2csc(Nc3ccccc3C)n2)s1 | · | · | 2 | · | · | ·
C[C@@]12CCC3c4ccc(OS(=O)(=O)O)cc4CCC3C1CCC2O (stereo partly specified) | · | 1% | · | 0% | -3% | -8%
CN(C(=O)COC(=O)c1cc(NS(=O)(=O)c2cc([N+](=O)[O-])ccc2Cl)ccc1O)C1CCCCC1 | -81* | -25% | 4 | ? | -6% | -6%
Cc1ccccc1OCc1nnc(SCC(=O)Nc2ccc3nc(SCC(=O)NC(C)(C)C)sc3c2)n1C | -11 | 18µM* | -2 | 43% | ? | -13%
CCC(=O)N1CCc2cc(OC)c(OC)cc2C1COc1ccc(F)cc1 (stereo unspecified) | ? | -10% | -6 | -7% | ? | -5%
COc1ccccc1N1CCN(C(=O)c2ccc([N+](=O)[O-])s2)CC1 | -3 | ? | -5 | 7.9µM* | ? | -9%
O=C(CN1C(=O)S/C(=C/c2ccncc2)C1=O)Nc1ccccc1 | -16 | 23µM* | 5 | 25% | ? | ?
COC(=O)C1=CN(c2ccc(OC)cc2)C=C(C(=O)OC)C1c1cccc(F)c1 | 8 | 8% | 1 | ? | -10% | -8%
COc1ccc(CN2CCN(Cc3c[nH]c4ccccc34)CC2CCO)c(F)c1 (stereo unspecified) | ? | 4.6µM* | -9 | 4% | 8.2µM* | -3%
CC(C)(C)OC(=O)N(CCc1ccccc1)Cc1ccccc1OCc1cccc(NC(=O)C2CCCC2)c1 | -2 | 21µM* | 2 | · | ? | ·
COCCNC(=S)Nc1ccc(Cl)c(Cl)c1 | -12 | 9% | -8 | 10µM* | -4% | ?
COC(=O)C1(Cc2cc(-c3ccccc3)no2)CCN(C(=O)OC(C)(C)C)CC1 | -21 | ? | 3 | -13% | ? | -12%
Cc1ccccc1CC(C)Nc1ccc(C#N)cn1 (stereo unspecified) | · | · | 12 | · | · | ·
O=C(CC1CC2CCC1C2)NC12CC3CC(CC(C3)C1)C2 (stereo unspecified) | · | · | 4 | · | · | ·
CC(C)c1ccc(N=C2NN=C(c3cccs3)CS2)cc1 | 4 | ? | -5 | 13µM* | ? | ?
